Results: ChEMBL document CHEMBL3988442, “University of Dundee, Small-Polar-MMV Screening Library” (2021)
Screen size: about 85,000 compounds; about 440 (0.52%) showed an effect of 50% or more. The full list was thinned out, with strong results kept by preference.

Assay: In vitro enzyme assay to detect hydrolysis of chlorophenol red-beta-D-[…] directly proportional to the number of Toxoplasma stably expressing beta-galactosidase
Format: functional, organism-based, Toxoplasma gondii
Design: scale not given: in the data most compounds retested in dose-response had high values

Row | Compound | Percent Effect (50 µM) | Percent Effect (10 µM)
1 | COc1ccc(-c2cncc(N)c2)cc1CO | 96.02% | –
2 | CC(C)OCCOCC(O)CN(C)Cc1cccnc1 (stereo not drawn) | -1.887% | –
3 | Cn1ncc2c(NCc3ccccc3CO)ncnc21 | 2.537% | –
4 | CC(NC(=O)c1ccc(Cl)cc1)c1nnc(SCC(=O)O)n1C (stereo not drawn) | – | 78.32%
5 | C=C/C=c1\c(=C/C)oc2c(NCc3ccccc3)nc(C)nc12 | – | 54.55%
6 | OC1(Cc2ccccc2F)CCNCC1 | -5.436% | –
7 | OC[C@@H]1CCCN1c1nccc(-c2c[nH]nc2-c2ccncc2)n1 | – | -24.25%
8 | CCN(Cc1nonc1C)C(=O)c1cc(C(F)(F)F)nn1C | – | 29.16%
9 | CCC(C)NC(=O)NC1CCN(c2ccccn2)CC1 (stereo not drawn) | -18.28% | –
10 | CCN1CCc2nc(NC(=O)c3cc(Br)c[nH]3)sc2C1 | -7.995% | –
11 | COc1cccc(NC(=O)C(C)Sc2nnnn2C)c1 (stereo not drawn) | -3.512% | –
12 | CN(C)CCCNCC1CCOC(C)(C)C1 (stereo not drawn) | – | 15.27%
13 | O=C(NCCc1ccccn1)Nc1cn[nH]c1 | -7.115% | –
14 | COC(=O)c1ccc(NC(C)=O)cc1 | 6.6% | –
15 | CCOC(=O)C1(C(C)C)CCN(C(=O)c2cn[nH]c2)C1 (stereo not drawn) | -4.733% | –
16 | COCc1nn(CC(=O)c2cc(F)ccc2F)c(=O)o1 | 53.45% | –
17 | Nc1nc2c(s1)Cc1ccccc1-2 | -5.547% | –
18 | CC(C)(C)OC(=O)CNC1CCOCC1 | -4.673% | –
19 | Cc1nc(NCc2cccnc2)c2c(n1)c(C)nn2C | – | -7.547%
20 | COc1cccc(CC(=O)N2CCNC(=O)C2)c1 | 4.575% | –
21 | O=C(CC1CSCCN1)NCCc1ccc(F)cc1F (stereo not drawn) | 0.8144% | –
22 | CCOCCCNc1nc2c(s1)c(C)nn2C | – | -0.8738%
23 | CCc1cc(NCc2cccnc2)n2nccc2n1 | 3.949% | –
24 | COCCn1cncc1CN1CCCC(C)(c2ccccc2)C1 (stereo not drawn) | – | 0.6483%

Row | Compound | Percent Effect (50 µM) | Percent Effect (10 µM)
25 | Cc1cc(C(=O)N(C)Cc2ccncc2C)[nH]n1 | -2.921% | –
26 | O=C1CCCCN1Cn1cnc2c(Br)cccc2c1=O | -5.958% | –
27 | CCc1cc(=O)[nH]c(-c2ccc(NCCC(C)O)nc2)n1 (stereo not drawn) | – | 3.239%
28 | OC1(Cc2ccccc2F)CCNC1 (stereo not drawn) | 78.69% | –
29 | Nc1cc(-c2cccnc2)on1 | -0.8399% | –
30 | CCNC(=O)N1CCC(NC(=O)c2ccc(C)o2)CC1 | -1.852% | –
31 | Cc1ccc(NC(=O)CN(C)C2CC[S+]([O-])CC2)cc1 (stereo not drawn) | -6.954% | –
32 | CCS(=O)(=O)N(CCc1cccs1)CC(=O)NC | 65.25% | –
33 | COC(=O)c1cnc(O)cn1 | 0.4239% | –
34 | CC(C)NC(=O)C1CN(C(=O)CCc2ccccc2)CC12CCOCC2 (stereo not drawn) | – | 56.76%
35 | CCn1c(NCc2ccccn2)nc2c(C)nn(C)c2c1=O | – | 61.62%
36 | NCc1ccncc1OCC(F)(F)F | 19.9% | –
37 | Cc1ccc(C(=O)Nc2c(C(=O)N(C)C)nn(C)c2C)cc1C | – | 61.35%
38 | Cc1oc(C(C)C)cc1C(=O)N1CCN(c2cnn(C)c(=O)c2)CC1 | – | 15.5%
39 | CC(C)(C)NC(=O)CNC(C)(C)c1nccs1 | -6.241% | –
40 | CC(NC(=O)NCCCN1CCCCCC1=O)c1nncn1C (stereo not drawn) | – | 20.07%
41 | OC1(CNCCOCc2ccc(Cl)cc2)CCCNC1 (stereo not drawn) | 57.1% | –
42 | COc1ccnc(N2CCC(F)(CO)C2)n1 (stereo not drawn) | 3.064% | –
43 | Cc1cccc(N2Cc3nc(N4CCC(C)CC4)ncc3C2=O)c1 | – | 14.75%
44 | O=C(c1cccc(N2CCNC2=O)c1)N1CCOCC1 | -16.74% | –
45 | CNC(=O)c1cccc(NCc2nc(C)cs2)n1 | -1.003% | –
46 | COc1ccc(NC(=O)c2cncc(C)c2)cc1CO | -7.73% | –
47 | OC1(c2ccccc2)CCCNCC1 (stereo not drawn) | 3.493% | –
48 | COc1ncccc1CNC(=O)NC1CCS(=O)(=O)C1 (stereo not drawn) | -1.32% | –

Row | Compound | Percent Effect (50 µM) | Percent Effect (10 µM)
49 | NCc1cccc(OCc2ccccn2)c1 | -1.325% | –
50 | CCN(Cc1ccncc1)c1cc(C2CCNCC2)nc(C)n1 | – | 30.82%
51 | Cc1ccc(C(=O)N2CCN(c3nccs3)CC2)o1 | 7.068% | –
52 | N#Cc1ccc(C2NC(=O)c3cccnc3N2)cc1 (stereo not drawn) | 98.73% | –
53 | C[C@@H]1CN(C(=O)c2ccc(=O)[nH]c2)C[C@]1(C)O | 3.055% | –
54 | COc1ccc(OCCc2sc(C3(O)CCCNCC3)nc2C)cc1.Cl (stereo not drawn) | – | 31.45%
55 | CC(C)(C)OC(=O)NCC1CC(C(N)=O)=NO1 (stereo not drawn) | 54.53% | –
56 | COc1ccc(Cl)cc1C(=O)NCc1cnn(C)c1C | – | -4.944%
57 | CN(C)c1ccc(NC(=O)CCc2cccnc2)cn1 | -6.854% | –
58 | CCn1c(NCc2cccnc2)nc2c(C)nn(C)c2c1=O | – | 57.44%
59 | CCC1(CN)OCCc2ccccc21 (stereo not drawn) | 4.501% | –
60 | CCCn1ccc(NC(=O)NC(C)C)n1 | -36% | –
61 | O=C(c1ccc(COc2ccccc2Cl)o1)N1N=CCC1(O)C(F)(F)F (stereo not drawn) | – | 45.92%
62 | Cc1cc(CN(C)C(=O)C2CCCN2S(C)(=O)=O)no1 (stereo not drawn) | -2.48% | –
63 | CC(C)C(=O)Nc1cccc(CN)c1 | -3.402% | –
64 | C=C/C=c1\c(=C/C)oc2c(NCc3ccccc3)ncnc12 | – | 26.91%
65 | CCCc1cc(C(=O)NCCC2=CCCCC2)[nH]n1 | – | 32.61%
66 | C[C@@H](CO)NC(=O)NCC1CCN(CC(F)(F)F)CC1 | -3.478% | –
67 | Cc1noc(C(C)Nc2ccc3c(c2)CCC(=O)N3)n1 (stereo not drawn) | -14.26% | –
68 | CCc1ncc(C(=O)c2ccc(OC)cc2)n1C | – | -0.6627%
69 | NC(=O)C1(O)CCN(Cc2nc(C3CCCC3)no2)C1 (stereo not drawn) | -5.906% | –
70 | CC(C)c1cc(=O)[nH]c(-n2nc(C3CC3)cc2N)n1 | – | 94.68%
71 | Cc1nc(C2CCNCC2)cc(N(C)Cc2cc3cc(F)ccc3[nH]2)n1 | – | 63.01%
72 | O=C(N[C@H]1CCCNC1)c1ccc(F)cc1F | -5.906% | –

Row | Compound | Percent Effect (50 µM) | Percent Effect (10 µM)
73 | Cc1cc(C)n(CCC(=O)NCc2ccccn2)n1 | -3.878% | –
74 | COc1cc(CN)ccc1OCC(N)=O | 19.26% | –
75 | Cc1ccc(C(=O)COC(=O)c2cccnc2N)cc1 | -8.374% | –
76 | CSc1ccc(CN2C[C@@H]3CC[C@@](O)(c4ccc(C)cn4)[C@@H]3C2)cc1 | – | 14.14%
77 | O=C(CCNC(=O)c1ccoc1)NCc1ccccc1F | – | -6.438%
78 | O=C(CSc1nnnn1Cc1cccs1)NC1CC1 | -25.88% | –
79 | CCOc1ccccc1C(=O)N1CCC(N)CC1 | 9.165% | –
80 | N#CC1CCN(C(=O)c2ccc(SCCO)cc2)CC1 | -14.8% | –
81 | Cn1cc(CN(C(=O)c2ccc(O)c(Cl)c2)C2CC2)cn1 | – | -12.14%
82 | CNCC(=O)Nc1cc(Cl)c(OCCOC)c(Cl)c1 | -0.6689% | –
83 | Cc1nc(CC(=O)NCc2csc(N3CCCC3)n2)cs1 | – | -6.671%
84 | Cc1nc(-n2nc(-c3cccs3)cc2N)[nH]c(=O)c1C | – | 4.893%
85 | CN(C1CCCCC1)S(=O)(=O)NC1CCCCNC1=O (stereo not drawn) | -10.23% | –
86 | COCCNS(=O)(=O)c1ccc(CN)cc1 | -7.365% | –
87 | CCn1c(NCc2ccco2)nc2c(C)nn(C)c2c1=O | – | 8.368%
88 | Cc1ncc(CNCC(C)O)c2cc(C(=O)c3ccc(Br)cc3)oc12.Cl (stereo not drawn) | – | 12.01%
89 | Cc1nc(N2CCN(C(=O)c3ccccn3)CC2)c2c(n1)c(C)nn2C | – | 25.12%
90 | CNCC(=O)Nc1cc(F)cc(F)c1 | 12.71% | –
91 | Cn1nc(-c2nc(C(C)(C)C)no2)ccc1=O | 3.371% | –
92 | CNCC1CCN(C(=O)Nc2ccccc2)CC1 | -5.234% | –
93 | CCn1c(SCC(=O)O)nnc1C(C)NC(=O)c1ccc(Cl)cc1 (stereo not drawn) | – | 60.13%
94 | NC1CCN(C(=O)Nc2ccccc2)C1 (stereo not drawn) | 93.84% | –
95 | Cc1cn(-c2ccc(C#N)cc2)nc1N | -9.418% | –
96 | CC(C)NC(=O)NCCn1cnc(C2CCCC2)cc1=O | – | 7.593%

Row | Compound | Percent Effect (50 µM) | Percent Effect (10 µM)
97 | NC(=O)c1ccc(NC(=O)CCN2CC(O)C2)cc1 | -17.28% | –
98 | CS(=O)(=O)Nc1ccccc1CNC(=O)c1ccoc1 | 97.49% | –
99 | COCC(C)(CCO)NCc1c(C)noc1C (stereo not drawn) | -23.44% | –
100 | CC(NC(=O)NCCCN1CCCC1=O)c1ccco1 (stereo not drawn) | -1.872% | –
101 | CC(C)COCC1CCNCC1 | 3.232% | –
102 | NC1CCN(CC2CC2)CC1 | 2.288% | –
103 | CCN1CC2(CC1=O)CN(Cc1cccs1)CCN(C(=O)C(C)C)C2 (stereo not drawn) | – | -4.777%
104 | CC(C)n1cc(S(=O)(=O)N2CCCCCC2)cn1 | – | 51.25%
105 | CC(C)=CCN1CCOC(Cn2nc(C)cc2C)C1 (stereo not drawn) | – | 97.95%
106 | O=C1NCCN(C(=O)c2ccc(Br)o2)C1c1cccs1 (stereo not drawn) | 99.65% | –
107 | COC(=O)Cc1cccc(NC(=O)CC2CC2)n1 | 2.915% | –
108 | CCc1nnc(NC(=O)c2ccc(S(=O)(=O)NC)o2)s1 | -1.635% | –
109 | C[C@@H]1CNC[C@H]1C(N)=O | -3.858% | –
110 | CN(C)S(=O)(=O)N(CCCO)c1ccccc1Br | -12.8% | –
111 | NC1CCCN(Cc2ccccc2)C1=O (stereo not drawn) | 3.99% | –
112 | CN1CCCC1CCSc1nc(N)c(C#N)cc1C#N (stereo not drawn) | -0.4089% | –
113 | CC(C)c1ccc(S(=O)(=O)C(C)C(N)=O)cc1 (stereo not drawn) | -3.645% | –
114 | CCN1CC2(CC1=O)CN(Cc1ccncc1)CCN(C(=O)C(C)C)C2.O=C(O)C(F)(F)F.O=C(O)C(F)(F)F (stereo not drawn) | – | 78.24%
115 | CCn1nc(C)cc1C(=O)N1CCNC(=O)C1(C)C | 1.148% | –
116 | CN1CCCC1CCSCC(=O)Nc1ccccn1 (stereo not drawn) | 5.261% | –
117 | Cc1cc(CN)sc1C | 12.43% | –
118 | Cc1cc(NC(=O)c2ccc(F)cc2)[nH]n1 | -8.221% | –
